This passage reports growth results from PubChem BioAssay (NCI).

Compounds without any hit were thinned out: in the full panel of roughly 83,000, 20% have a hit.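 Cells were grown in 96-well plates and exposed to the test compound at a single concentration for 48 hours; results are reported as percent growth, with values below 10 considered active.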 Activity calls are given as the source filed them.

This assay deals with HL-60(TB) leukemia. Briefly: NCI-60 one-dose screen, 48 h (100 = growth as untreated, 0 = no growth, -100 = all killed). The note with it: 10 µM unless noted.
On to `O=C1C(SCc2ccccc2)=C(Cl)CN1c1ccc(Cl)cc1`, for which the growth was 44% (inactive).
Next, `COc1cc(/C=N\NC(=O)c2ccc3nc(-c4ccc(Br)cc4)[nH]c3c2)cc(OC)c1OC`: 27% (inactive); `NC1=NC2(CCCC2)N(c2ccc(S(=O)(=O)Nc3nccs3)cc2)C(N)=N1`: 102% (inactive).
With `Cn1cc(-c2nnc(N)nc2-c2cn(C)c3ccc(F)cc23)c2cc(F)ccc21`, the growth was 79.3% (inactive).
For the molecule `Cn1c(SCC(=O)c2ccc(F)cc2)nc2ccccc2c1=O`, the growth was 97.9% (inactive).
Next, `NS(=O)(=O)c1ccc(Nc2nc(N/N=C/c3ccc4c(c3)OCO4)nc(Nc3ccccc3)n2)cc1`: 31.1% (inactive).
As to `O=C(/C=C1\C=CN(CCCCF)c2ccccc21)n1ccc2ccccc21`, the growth was 121% (inactive).
With `CCOc1ccc(NC2=C(Cl)C(=O)c3nc(C)ccc3C2=O)cc1`, the growth is -46.4% (active).
Turning to `CC(=O)c1c([Si](C)(C)C)c2cc(C#N)ccn2c1C(=O)c1ccc(Br)cc1`, the growth is 97.8% (inactive).
In the case of `COc1ccc(-c2cc(-c3ccc(Cl)cc3)c(C#N)c(=O)n2Cc2ccc(C(=O)O)cc2)cc1`, the growth was 92.1% (inactive).
On to `O=C(NNc1nc2cc(F)ccc2n2c(CN3CC4(COC4)C3)ccc12)c1cnccn1`, for which the growth is -30.1% (active).
Next, `O=C1[C@H]2Cc3c([nH]c4ccccc34)[C@@H](c3ccc(Br)cc3)N2C(=O)CN1C1CCN(Cc2ccccc2)CC1`: -28.4% (active); `O=S(=O)(NCCCNc1nccc(-n2cnc3ccccc32)n1)c1ccc(C(F)(F)F)cc1`: 101% (inactive).
`O=C(NNc1nc2cc(F)ccc2n2c(CN3CC4CNCC4C3)ccc12)c1cnccn1` (stereo not given): the growth is 0.485% (active).
The figure for `c1ccc(CNc2ncnc3ccc(-c4cnc5[nH]ncc5c4)cc23)cc1` is 63.8% (inactive); for `COc1cc(-c2nn(C(C)(C)C)cc2-c2ccnc(NCCCNS(=O)(=O)c3ccccc3)n2)ccc1Cl` it is 103% (inactive).
Next, `Cn1cc(-c2cc(N)n3nc(-c4cn(C)c5ccc(F)cc45)cc3n2)c2cc(F)ccc21`: -32.4% (active).
Next, `Cc1ccc(/C=N/Nc2nc(Nc3ccccc3)nc(Nc3ccc(S(N)(=O)=O)cc3)n2)cc1`: 75.2% (inactive).
In the case of `N#Cc1cccc(CN2CCc3ncn(Cc4ccc(Cl)cc4)c(=O)c3C2)c1`, the growth was 13.5% (inactive).
`COC(=O)c1cccc(NC2=C(Cl)C(=O)C(C)=C(C)C2=O)c1`: the growth was 60.4% (inactive).
Next, `Cc1c(Nc2nnc(SCC(=O)Nc3sc4c(c3C#N)CCCC4)s2)c(=O)n(-c2ccccc2)n1C`: 108% (inactive); `COc1cc2oc(-c3cccc(C(=O)N[C@@H](CC(C)C)C(=O)OC(C)(C)C)c3)cc(=O)c2c(OC)c1OC`: 76.8% (inactive).
The figure for `O=C1[C@H]2Cc3c([nH]c4ccccc34)[C@@H](c3ccc(Cl)cc3)N2C(=O)CN1C1CCN(Cc2c(Cl)cccc2Cl)CC1` is 108% (inactive).
Turning to `IP(CCCCCCCCCCSc1n(Cc2ccc3ccccc3c2)c(-c2ccccc2)c(-c2ccccc2)[n+]1Cc1ccc2ccccc2c1)(c1ccccc1)(c1ccccc1)c1ccccc1`, the growth was -62.5% (active).
For the molecule `CC1=C2C(=C[C@@](C)(COS(N)(=O)=O)[C@@H]2O)C(=O)[C@](C)(O)C12CC2`, the growth is 61.4% (inactive).
The figure for `Cn1c2ccc(Br)cc2c2c3c(c4c5cc(F)ccc5oc4c21)C(=O)N(O)C3=O` is 99.6% (inactive); for `Oc1ccc(CSc2nnc(-c3ccccc3)n2-c2ccccc2)c2cccnc12` it is 7.9% (active).
As for `COc1ccc(-c2nc3cc(Cl)c(Cl)cc3n2CC(=O)N=Nc2c(O)[nH]c3ccccc23)cc1`, the growth is 92.5% (inactive).
The figure for `C#Cc1nc(/C=C\CCCCCCC(=O)NO)cs1` is -53.8% (active); for `Cc1ccc2c(n1)C(=O)C(Cl)=C(Nc1ccc(C(F)(F)F)cc1)C2=O` it is 35.8% (inactive).
